Assay in all cases: NCI-60 one-dose screen, 48 h (100 = growth as untreated, 0 = no growth, -100 = all killed)
What all share (settings): 10 µM unless noted

For experiment [1], the system named is T-47D breast.
Experiment [2] relates to BT-549 breast.
For experiment [3], the system named is MDA-MB-435 melanoma.
Experiment [4] has as its system SW-620 colon.
The subject of experiment [5] is MCF7 breast.
In experiment [6] the test system is HCT-116 colon.
The subject of experiment [7] is HCC-2998 colon.
In experiment [8] the test system is KM12 colon.

This passage reports growth results from PubChem BioAssay (NCI).

About 83,000 compounds went through this panel and 20% of them were active in at least one assay; those are over-represented in the sample as a whole.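 Single-concentration screen, 48 h exposure, 96-well plates. Endpoint: percent growth. Below 10 = active.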 A number with no mark means an inactive call. Active and inactive are the calls of the source.

For the molecule `O=C(CCCCN1CCOCC1)Nc1ccc(Cn2nnc3c2C(=O)c2nnn(Cc4ccc(NC(=O)CCCCN5CCOCC5)cc4)c2C3=O)cc1`, the growth in experiment [1] was -50.5% (active); in experiment [2], -94.7% (active); in experiment [3], -77% (active); in experiment [4], -50.1% (active); in experiment [5], -51.7% (active); in experiment [6], -91% (active). In addition, the results for the growth in experiment [7] and in experiment [8] were -62.3% (active) and -36.2% (active), respectively.

`C[C@@]1(N2C(=O)OC[C@@H]2c2ccccc2)C(=O)N([C@H](CC(=O)N2CCC(N3CCCCC3)CC2)C(=O)NCc2cccc(C(F)(F)F)c2)[C@@H]1/C=C/c1ccccc1`: the growth is 27.4% in experiment [1]; 78.1% in experiment [2]; 1% (active) in experiment [3]; 58.5% in experiment [4]; 25.3% in experiment [5]; 44.9% in experiment [6]. Moreover, the growth in experiment [7] is 47.3%; in experiment [8] it was 55.9%.

For the molecule `CCOC(=O)C(Cc1cc(I)c(O)c(I)c1)NC(=O)c1ccccc1` (configuration not stated), the growth in experiment [1] is 86.6%; in experiment [2], 101%; in experiment [3], 100%; in experiment [4], 94.4%; in experiment [5], 92.5%; in experiment [6], 96.2%. The growth in experiment [7] was 119%; in experiment [8], 102%.

Regarding `Cc1noc(C)c1-c1cc(O)cc(C(O)c2ccccc2)c1` (configuration not stated), the growth in experiment [1] is 47.1%; in experiment [2] it was 64.7%; in experiment [3], 43.9%; in experiment [4] it was 72.1%; in experiment [5], 20.9%; in experiment [6], 58.1%. Also, the growth was 62.2% in experiment [7] and 53.1% in experiment [8].

With `CCN(CC)CCC(=O)c1ccc(OC)c2ccccc12`, the growth in experiment [1] is 29.1%; in experiment [2], 79.6%; in experiment [3] it was 102%; in experiment [4] it was 93%; in experiment [5] it was 11.9%; in experiment [6] it was 88.4%. Besides, the results for the growth in experiment [7] and in experiment [8] were 90.8% and 81.8%, respectively.

For the molecule `COc1ccc(CNc2nccnn2)cc1`, the growth in experiment [1] is 105%; in experiment [2], 114%; in experiment [3], 102%; in experiment [4], 104%; in experiment [5], 99.4%; in experiment [6], 101%. Besides, the results for the growth in experiment [7] and in experiment [8] were 98.7% and 99.3%, respectively.

Take `CCC(=O)Oc1ccc(/C(=C(\C)c2ccccc2)c2ccc(OCCN(CC)CC)cc2)cc1`: the growth in experiment [1] was 43.8%; in experiment [2], 86.3%; in experiment [3], 76.1%; in experiment [4] it was 79.4%; in experiment [5], 37.9%; in experiment [6], 62.1%. The results for the growth in experiment [7] and in experiment [8] were 103% and 80.3%, respectively.

Consider `Cc1ccc2c(NCCCN(C)C)c3c(C)nn(C)c3nc2c1`, for which the growth in experiment [1] is 44.8%; in experiment [2], 54.3%; in experiment [3] it was 37.1%; in experiment [4], 23.5%; in experiment [5], 5.14% (active); in experiment [6], 20.2%. Moreover, the growth in experiment [7] is 59.3%; in experiment [8] it was 32.8%.

For `Nc1nc(-c2ccc(F)cc2)cc(-c2cnn(-c3ccccc3)n2)n1`, the growth in experiment [1] was 87.1%; in experiment [2], 119%; in experiment [3], 106%; in experiment [4], 99.3%; in experiment [5] it was 79.9%; in experiment [6], 106%. Further, the growth in experiment [7] is 111%; in experiment [8] it was 100%.

As for `COC(=S)SCN(CSC(=S)OC)c1ccc(Cl)cc1`, the growth was 70.1% in experiment [1]; 65.8% in experiment [2]; 95.3% in experiment [3]; 99.1% in experiment [4]; 73.5% in experiment [5]; 79.7% in experiment [6]. Moreover, the growth is 100% in experiment [7] and 98.2% in experiment [8].

For `CC/C=C\C[C@H](O)C/C=C1/C(=O)C=C[C@@H]1C/C=C\CCCC(=O)NC(C)C`, the growth in experiment [1] was 11.4%; in experiment [2], 0.828% (active); in experiment [3], 5.43% (active); in experiment [4], 11.7%; in experiment [5], 14.4%; in experiment [6], -54.3% (active). Also, the growth was -55.5% (active) in experiment [7] and -43.5% (active) in experiment [8].

With `CN1CCOCCOCCOc2ccccc2NC(=O)c2nc(cnc2N)-c2ccc(cc2)S1(=O)=O`, the growth was 80.1% in experiment [1]; 48.1% in experiment [2]; 58.3% in experiment [3]; 48.7% in experiment [4]; 31.1% in experiment [5]; 29.1% in experiment [6]. The growth in experiment [7] was 32.2%; in experiment [8] it was 33.3%.

Take `CC(=O)C1=C(O)C=C2Oc3c(C(=O)/C=C/c4cc(Cl)cc(Cl)c4)c(O)c(C)c(O)c3[C@]2(C)C1=O`: the growth in experiment [1] was -24.4% (active); in experiment [2] it was -19.9% (active); in experiment [3], -42.2% (active); in experiment [4] it was 0.897% (active); in experiment [5], -10.6% (active); in experiment [6], -15.9% (active). The growth in experiment [7] was -46.9% (active); in experiment [8], -6.77% (active).

As to `CS(=O)(CCCCN=C=S)=NC(=O)c1c(F)c(F)c(F)c(F)c1F` (configuration not stated), the growth is 44.2% in experiment [1]; 97.1% in experiment [2]; 99.1% in experiment [3]; 74.5% in experiment [4]; 12.8% in experiment [5]; 86.4% in experiment [6]. Besides, the growth in experiment [7] is 94%; in experiment [8], 54.2%.
